IMPase inh: cell-permeable inhibitors of inositol monophosphatase (IMPase) | P97697 | CHO-M1 cells, IP1 accumulation, HTRF TR-FRET ratio | inhibition (IP1 accumulation), % at 46.1 µM | 120,000 tested, under 10 active; active = well fitted curve in the direction sought with a large enough effect in the signal ratio, not every such curve was filed as active; inconclusive = small, poorly fitted or top-dose-only effect, or a change in a side signal; inactive = no such curve, though single readings can be large or run the other way; the % refers to the signal ratio;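 note: cells stimulated with carbachol in lithium chloride buffer; higher means more IMPase inhibition seen as more IP1 and lower FRET ratio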
Target sequence (P97697 whole entry, looked up): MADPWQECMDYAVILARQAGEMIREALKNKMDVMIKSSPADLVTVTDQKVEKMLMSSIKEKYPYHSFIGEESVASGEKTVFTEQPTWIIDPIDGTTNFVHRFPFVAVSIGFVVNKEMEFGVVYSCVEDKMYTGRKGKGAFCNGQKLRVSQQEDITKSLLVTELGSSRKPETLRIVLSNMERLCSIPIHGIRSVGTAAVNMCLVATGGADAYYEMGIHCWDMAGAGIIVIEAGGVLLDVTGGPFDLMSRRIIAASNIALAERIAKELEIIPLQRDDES
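CHO-M1, 2000 cells/well, cultured 16–30 h; cpd up to 46 uM; carbachol (50 uM solution, stimulation buffer w/ 50 mM LiCl, pH 7.4), 30 min 37C; IP-One TR-FRET, 10 min RT; Ex 320/Em 665, 620; Hill-fit AC50.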
HTT aggregate: reduces HttQ103-GFP aggregates in PC12 cells; PC12 HttQ103-GFP aggregates, Acumen cytometry, 40 h; Potency, µM (doses to about 46.1 µM), hits mostly inhibitors; 1.1% of 220,000 active; AID 1688; note: nearly all actives have a fitted effect of over 60% in size
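Using laser scanning cytometry, GFP-positive aggregates were counted after lysis of PC12 cells induced with 100 nM tebufenozide to express HTT exon 1 Q103–GFP. Compounds were tested in titration.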
ALDH1A1 inh: ALDH1A1 (human) enzyme inhibition. P00352. Purified ALDH1A1, NADH fluorescence, propionaldehyde substrate. Potency, µM (doses to about 75.3 µM), actives largely listed as inhibitors. 7.3% of 220,000 active. AID 1030; active = well fitted inhibition curve with a large enough effect, not every such curve was filed as active; inconclusive = small, poorly fitted or top-dose-only effect, or another doubt; inactive = no such curve, though single readings can be large or run the other way
HTT ATP protect: protects HTT-Q103 PC12 cells, measured by ATP; Potency, µM (doses to about 56.4 µM), most hits filed as activators; 0.14% of 230,000 active; AID 1471; PC12 HTT-Q103 induced, cytoprotection, ATP luminescence, 40 h; note: nearly all actives have a fitted effect of over 45% in size
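Quantitative HTS on tebufenozide-induced (100 nM) PC12 cells expressing HTTQ103 exon 1–GFP; compounds tested as a concentration series; survival measured via cellular ATP.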
IMPase Li cell: IMPase inhibition in cells with lithium potentiation. CHO-M1 cells, IP1 TR-FRET (IP-One), carbachol + lithium. 0.35% of 210,000 active. Potency, µM (top dose mostly 59.4 µM), usual class: inhibitors;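 note: IP1 builds up when IMPase is blocked and the TR-FRET signal falls; nearly all actives have a fitted effect of over 50% in size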
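CHO cells stably expressing M1 receptor (2000/well, cultured 16–30 h) treated 30 min at 37C with compound plus low lithium. Cytosolic IP1 by TR-FRET (665/620 ratio and 620 channel) after 10 min lysis; AC50 by Hill fit.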
HPGD inh: inhibitors of human 15-hydroxyprostaglandin dehydrogenase (HPGD). P15428. 4.3% of 150,000 active. purified HPGD, NADH fluorescence kinetic, PGE2 substrate. Potency, µM, most hits filed as inhibitors; active = well fitted inhibition curve with a large enough effect, not every such curve was filed as active; inconclusive = small, poorly fitted or top-dose-only effect, or another doubt; inactive = no such curve, though single readings can be large or run the other way
Target sequence (P15428 whole entry, looked up): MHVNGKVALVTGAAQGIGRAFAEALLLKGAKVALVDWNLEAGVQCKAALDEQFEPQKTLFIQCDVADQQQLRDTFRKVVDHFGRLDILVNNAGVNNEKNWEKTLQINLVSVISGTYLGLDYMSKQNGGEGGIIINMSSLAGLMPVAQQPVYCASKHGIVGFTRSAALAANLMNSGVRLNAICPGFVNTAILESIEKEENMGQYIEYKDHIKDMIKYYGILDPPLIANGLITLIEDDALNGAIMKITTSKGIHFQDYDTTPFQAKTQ
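NADH formation kinetics: reaction with 30 uM PGE2 and 1 mM NAD+ (final), 20 nM enzyme, Tris-HCl pH 8 with Tween 20, after 15 min compound preincubation at room temperature. Fluorescence change, last versus first of five reads.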
A number is an active result; – = inactive; ? = inconclusive; · = not tested or not shown; [ ] = remark or other dose. In the library only some 9.4% were active in any assay of this set; here they are far more common. Unless noted, calls come from the whole dose curve; as a rule, active = well fitted curve in the direction sought with a large enough effect; inconclusive = small, poorly fitted or top-dose-only effect, or another doubt; inactive = no such curve, though single readings can be large; an effect the other way counts as inactive or inconclusive.

SMILES | IMPase inh | HTT aggregate | ALDH1A1 inh | HTT ATP protect | IMPase Li cell | HPGD inh
CC1=C(C(=O)OC2CCCCC2)C(c2cccnc2)n2nnnc2N1 (centres undefined) | · | – | – | · | – | –
Nc1nc(NC2CC2)c2ncn([C@H]3C=C[C@@H](CO)C3)c2n1 | · | – | · | – | · | ·
O=C(Nc1nccs1)c1cccc(NC(=O)C(F)(F)F)c1 | · | –[9.22 µM] | · | –[10 µM] | · | ·
CCCNC1=C(N(C(C)=O)c2cccc(F)c2)C(=O)c2ccccc2C1=O | · | 11µM | – | –[10 µM] | – | –
CCn1c(Cl)c(C=O)s/c1=N\S(=O)(=O)c1ccccc1 | · | 1.4µM | · | –[10 µM] | · | ·
CC(C)(C)[Si](C)(C)c1c2c(nc3ccc(OCc4ccccc4)cc13)-c1cccc(=O)n1C2 | · | · | ? | – | – | ?
O=C(CSc1ncnc2c1oc1ccccc12)N1CCc2ccccc2C1 | – | – | – | – | – | 4µM
CCOC(=O)c1c(-c2ccc(OC)cc2)csc1NC(=O)CCN1C(=O)c2ccccc2C1=O | – | – | 35.5µM | – | – | 28.2µM
CCN(CC)c1ccc(C2C(C(=O)OC)=C(C)NC(C)=C2C(=O)OC)cc1 | – | – | ? | –[10 µM] | ? | ?
CCOc1ccc(NC(=O)c2ccc(CNc3c(N4CCCC4)c(=O)c3=O)cc2)cc1 | · | –[9.22 µM] | · | –[10 µM] | · | ·
COc1ccc(C(=O)N2CCC3(CCN(C(=O)Nc4cccc(F)c4)CC3)CC2)cc1 | · | · | ? | – | – | –
COc1ccc(NC(=O)Cc2ccc(C)c(C)c2)cc1Cl | · | – | ? | – | – | ·
CC1=C(C(=O)Nc2ccc(Cl)cc2)C(c2cccs2)n2nc(SCc3cccc(Cl)c3)nc2N1 (centres undefined) | – | · | · | · | · | ·
CN(Cc1cccs1)C(=O)/C=C/c1ccccc1[N+](=O)[O-] | · | ? | 3.2µM | – | – | ·
COc1cc(/C=C2\SC(=O)N(Cc3ccc(F)cc3)C2=O)cc([N+](=O)[O-])c1O | · | –[9.22 µM] | 0.71µM | –[10 µM] | – | ·
CCc1ccccc1NC(=O)CSc1nnc(COc2ccccc2Cl)o1 | – | · | · | · | · | ·
Cc1ccc(S(=O)(=O)Nc2ccc(O)c(C(=O)O)c2)c(C)c1 | · | · | ? | · | · | –
CC(=O)Nc1ccc(Br)c(Cl)c1 | · | –[9.22 µM] | – | –[10 µM] | · | ·
CC1CCCC(NC(=O)CCCn2c(=S)[nH]c3ccccc3c2=O)C1C (centres undefined) | · | ? | – | ? | – | ·
O=C(NC1CCCC1)C1CCCN(S(=O)(=O)c2ccc(-n3cnnn3)cc2)C1 (centres undefined) | – | – | – | –[10 µM] | – | –
O=Cc1ccc(Oc2ccc(F)cc2)nc1 | · | – | 16µM | – | – | ·
O=C(Nc1cccc(C(=O)N2CCN(Cc3ccccc3)CC2)c1)c1ccccc1 | – | 11µM | ? | – | – | –
O=Cc1ccc(C(=O)O)cc1 | · | · | 22µM | – | – | –
N#C/C(=N\Nc1cccc2ccccc12)c1nnc2n1CCCCC2 | – | – | – | –[10 µM] | – | 18µM
CCC1=Nc2ccccc2NC2=C1C(=O)CCC2 | – | – | 11µM | – | – | –
SMILES | IMPase inh | HTT aggregate | ALDH1A1 inh | HTT ATP protect | IMPase Li cell | HPGD inh
O=C(CN1CCCN(S(=O)(=O)c2ccc(Br)s2)CC1)Nc1ccc(Cl)cc1 | – | – | 4.5µM | – | – | –
Cc1ccc(-c2nnn(CC(=O)N(Cc3ccco3)C(C(=O)NC(C)(C)C)c3cccs3)n2)o1 (centres undefined) | –[0.369 µM] | – | 28.2µM | –[10 µM] | – | –
COc1ccc(S(=O)(=O)N(C)c2ccc(C(=O)NC3CCCC3)cc2)cc1 | · | – | – | ? | – | ·
Cc1ccc(OCC(=O)Nc2cccc(S(=O)(=O)N3CCCCCC3)c2)c([N+](=O)[O-])n1 | · | – | ? | – | – | ·
CCCCn1c(NS(=O)(=O)c2ccccc2)c(S(=O)(=O)c2ccc(C)cc2)c2nc3ccccc3nc21 | ? | ? | ? | –[10 µM] | – | ?
CC(=O)NC1=C(OS(=O)(=O)c2ccc(C)cc2)CN(C)C1=O | · | · | –[13.5 µM] | –[10 µM] | – | –
CCCCCCCN1N=C(C)C(C(=O)c2ccccc2)C1=O (centres undefined) | – | ? | – | – | – | –
O=C(COC(=O)/C=C/C(=O)N1CCN(c2ccccc2)CC1)NC(c1ccccc1)c1ccccc1 | · | – | 18.9µM | – | – | ·
COc1ccc(N(CCC(=O)O)S(=O)(=O)c2ccc(C)c(C)c2)cc1 | · | –[9.22 µM] | · | –[10 µM] | · | ·
COc1ccc(N=C2S/C(=C\c3ccco3)C(=O)N2CC(C)C)cc1 | – | – | ? | – | – | –
Cc1ccc(-c2nnc(SCC(=O)N3CCCc4ccccc43)n2N)cc1 | – | – | 12.6µM | – | – | –
CC1CCN(CC[S-])CC1.O.O.[Cl][Pt] | · | · | –[13.5 µM] | –[10 µM] | – | –
CCOC(=O)N1CCN(C(=O)C(=O)NN)CC1 | · | –[9.22 µM] | 12.6µM | –[10 µM] | – | ·
Nc1nnnn1/N=C/c1ccc(N2CCCCC2)c([N+](=O)[O-])c1 | – | – | 0.0708µM | –[1.9 µM] | – | –
CCC/C=C(\CCC)C(NC(=O)c1ccccc1)c1ccccc1 (centres undefined) | · | · | ? | – | – | –
CCCn1c(Sc2nc3c(c(=O)[nH]c(=O)n3C)n2CCC)nc2c1c(=O)[nH]c(=O)n2C | – | – | – | – | – | 14µM
COc1ccc(C(=S)NCS(=O)(=O)c2ccc(C)cc2)cc1 | · | – | 22.4µM | · | – | 25.1µM
CC(C)(C)NNC(=S)Nc1cccc(C(F)(F)F)c1 | · | –[9.22 µM] | · | –[10 µM] | · | ·
COc1ccc(C(=O)NC(=S)Nc2cccc(NC(=O)c3ccco3)c2)cc1[N+](=O)[O-] | ? | – | 3.5µM | –[10 µM] | – | –
CC1(C)N=C(N)N=C(N)N1c1cccc(OCc2cccc(N)c2)c1 | · | · | –[13.5 µM] | –[10 µM] | – | –
CC1=NNC(=S)NCCCN2CCN(CCCNC(=S)NN=C(C)C=NNC(=S)NCCCN3CCN(CCCNC(=S)NN=C1)CC3)CC2 | · | · | –[13.5 µM] | –[10 µM] | – | –
COc1cccc(Cn2c(=O)c(-c3cc(F)cc(F)c3)nc3cnc(N4CCNCC4)nc32)c1 | · | · | ? | – | – | ·
CCOC(=O)CCCCC1=CC2=CC(=O)C(C)(O)C(=O)C2=CO1 (centres undefined) | · | · | –[13.5 µM] | –[10 µM] | · | ·
CC1=NN(c2ccccc2)C(=O)/C1=C\N1CC(C)OC(C)C1 (centres undefined) | – | – | 25µM | – | – | –
CCN(CC)c1ccc(C2=NNC(=O)CC2C)cc1[N+](=O)[O-] (centres undefined) | – | – | 13µM | –[10 µM] | – | –
SMILES | IMPase inh | HTT aggregate | ALDH1A1 inh | HTT ATP protect | IMPase Li cell | HPGD inh
COc1cccc(-n2nc(C#N)c(Cl)cc2=O)c1 | · | 3.5µM | – | – | – | ·
CC1=C(C(=O)Nc2ccccc2)C(c2ccc(Br)cc2)n2nc(CCCO)nc2N1 (centres undefined) | – | · | · | · | · | ·
COC(=O)CC1c2ccccc2C=C(C2CC2)N1C(=O)OC (centres undefined) | · | · | – | – | – | –
O=C(CSc1ccc(-c2ccco2)nn1)NCCc1ccccc1 | · | – | 7.08µM | – | – | ·
O=C1c2cccc3cccc(c23)C(=O)N1Nc1ccccc1 | · | –[9.22 µM] | 25µM | –[10 µM] | – | ·
CC(C)NC(=O)COC(=O)c1cc(F)c(F)cc1Cl | – | – | – | – | – | ?

Screens (PubChem BioAssay)
